Data on six compounds can be found in PubChem BioAssay (Tox21).

Each structure is given as a SMILES string. Values joined by “and” are separate entries in the source; they are usually repeats but may differ in a detail not shown here. Equal entries are not always repeated. Inconclusive results are not listed. Active and inactive are the calls of the source. Unless noted, calls follow the shape of the dose curve; as a rule, active = well fitted curve in the direction sought with a large enough effect in the repeat runs; inconclusive = weak or mixed curves; inactive = no such curve, though single readings can be large; an effect the other way counts as inactive or inconclusive.

Test [1] is described as follows: qHTS assay to test for compound auto fluorescence at 460 nm (blue) in HEK293 cells (AID 720678). An outline of the steps:
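Triamterene serves as the blue fluorophore standard. Compound signal at 405/460 nm is read in HEK293 wells (2,000 cells, 10% dialyzed FBS) after overnight treatment at 37C.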
On the technique in general: qHTS replaces the single test concentration by a dilution series.

Test [2] is described as follows: qHTS assay to test for compound auto fluorescence at 460 nm (blue) in HEK293 cell free culture (AID 720681). The method in brief: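 Blue fluorescence (Ex 405/Em 460 nm, triamterene-equivalent) was read immediately after pin transfer of compound or DMSO into medium (DMEM, 10% FBS) without cells.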
The nature of test [3]: qHTS assay to test for compound auto fluorescence at 535 nm (green) in HepG2 cell free culture (AID 720686).
The nature of test [4]: qHTS assay for identifying genotoxic compounds that show differential cytotoxicity against isogenic chicken DT40 cell lines with known DNA damage response pathways - Rev3 mutant cell line (AID 743014). Also: potency is read from the fitted curve at half-maximal effect; nearly all actives have a fitted effect of over 55% in size.
The nature of test [5]: qHTS assay for identifying genotoxic compounds that show differential cytotoxicity against isogenic chicken DT40 cell lines with known DNA damage response pathways - Rad54/Ku70 mutant cell line (AID 743015). Also: potency is read from the fitted curve at half-maximal effect; nearly all actives have a fitted effect of over 60% in size.
The nature of test [6]: qHTS assay to identify small molecule antagonists of the thyroid receptor (TR) signaling pathway (AID 743065). Also: potency is read from the fitted curve at half-maximal effect; nearly all actives have a fitted effect of over 55% in size. The method in brief:
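Antagonism measured as loss of luciferase signal in GH3 cells stably carrying a TRE-luciferase reporter, co-treated with compound and T3 (1 nM final) for 23.5 h at 37 C. Viability was read in the same well by CellTiter-Fluor.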

A short description of test [7]: qHTS assay to identify small molecule antagonists of the farnesoid-X-receptor (FXR) signaling pathway - cell viability counter screen (AID 743221; active = well fitted cell-killing curve with a large enough effect in the repeat runs, not every such curve was filed as active; also: nearly all actives have a fitted effect of over 50% in size; also: potency is read from the fitted curve at half-maximal effect). An outline of the steps: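 Cytotoxicity counter screen run in the FXR-bla reporter wells: HEK 293T cells exposed to compound with 50 uM (final) chenodeoxycholic acid for 16 h, 37 C, then viability measured by CellTiter-Glo luminescence after 30 min, room temperature.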

Test [8] can be described thus: qHTS RealTime-Glo MT Cell Viability Assay in HEK293 cells - 8 hour (AID 1224887). Also: nearly all actives have a fitted effect of over 50% in size. Also: potency is read from the fitted curve at half-maximal effect. The method in brief:
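Luminescence readout at each listed time point; HEK293, 600 cells/well, RealTime-Glo MT reagent added with cells; compounds pinned (23 nL in DMSO) after 5 h at 37 C; continuous culture at 37 C.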

The target in test [9] is Estrogen receptor beta (Homo sapiens) (UniProt Q92731). As to the kind of experiment: qHTS assay to identify small molecule agonists of the estrogen receptor beta (ER-beta) signaling pathway (AID 1259377; active = well fitted activation curve with a large enough effect in the signal ratio in the repeat runs, not every such curve was filed as active; the % refers to the signal ratio). An outline of the steps:
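Ratiometric beta-lactamase FRET read-out came after 2 h substrate loading at room temperature. It followed 16 h compound treatment at 37C of GripTite HEK293T cells carrying a UAS-bla reporter, plated in 2% charcoal-stripped FBS medium.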

The target of test [10] is Thyrotropin receptor (Homo sapiens) (UniProt P16473). As to the kind of experiment: qHTS assay to identify small molecule antagonists of the thyroid stimulating hormone receptor (TSHR) signaling pathway (AID 1259385; calls by dose curve; also: nearly all actives have a fitted effect of over 20% in size; also: potency is read from the fitted curve at half-maximal effect). An outline of the steps:
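Antagonist mode: compound-treated TSHR-expressing HEK293 cells were stimulated with 1.5 ng/mL TSH (final) in presence of Ro20-1724 for 30 min at RT. HTRF cAMP detection after 1 h; each compound tested at 15 concentrations, triplicate.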

Test [11] can be described thus: qHTS assay to identify small molecule agonists of the progesterone receptor (PR) signaling pathway - cell viability counter screen (AID 1346799; calls by dose curve; also: nearly all actives have a fitted effect of over 45% in size; also: potency is read from the fitted curve at half-maximal effect). The method in brief:
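Cytotoxicity measured by CellTiter-Glo luminescence (30 min, RT) in the same wells as the PR beta-lactamase agonist read. Those HEK293T cells had 16 h compound treatment at 37 C in 2% charcoal-stripped FBS medium.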

In test [12] the target is Thyrotropin-releasing hormone receptor (Homo sapiens) (UniProt P34981). As to the kind of experiment: qHTS assay to identify small molecule antagonists of the thyrotropin-releasing hormone receptor (TRHR) signaling pathway (AID 1346877; active = well fitted inhibition curve with a large enough effect in the repeat runs, not every such curve was filed as active; also: series mostly up to about 51 µM). The method in brief: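 HEK293/TRHR cells, 18 h, 37 °C; Ca2+ dye 2 h; cpd 5 min RT; TRH 1 nM final; fluorescence read 3 min, 1 s intervals; 15 concs, triplicate.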
Sequence of Thyrotropin-releasing hormone receptor (Homo sapiens) (P34981 whole entry, looked up): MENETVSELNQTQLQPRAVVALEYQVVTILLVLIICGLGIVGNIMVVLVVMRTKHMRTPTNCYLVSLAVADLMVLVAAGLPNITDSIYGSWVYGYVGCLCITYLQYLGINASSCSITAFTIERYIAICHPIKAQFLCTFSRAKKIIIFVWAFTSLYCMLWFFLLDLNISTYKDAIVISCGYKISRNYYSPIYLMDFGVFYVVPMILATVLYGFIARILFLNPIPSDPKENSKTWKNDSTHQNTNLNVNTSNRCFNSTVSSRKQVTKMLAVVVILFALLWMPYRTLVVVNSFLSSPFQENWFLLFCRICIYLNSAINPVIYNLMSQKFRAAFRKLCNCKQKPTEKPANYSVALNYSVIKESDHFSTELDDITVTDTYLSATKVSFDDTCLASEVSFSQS

Test [13] is described as follows: qHTS assay to identify small molecule antagonists of the estrogen related receptor signaling pathway with the pleiotropic PPARgamma coactivator (PGC) from Tox21 10K library (AID 1224841; call rule not given here; also: actives are mostly falling curves and most rising ones were filed inactive; nearly all actives have a fitted effect of over 50% in size; also: potency is read from the fitted curve at half-maximal effect). The method in brief: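 Luminescence read-out (One-Glo luciferase reagent, 30 min at room temperature) from PGC/ERR cells exposed to DMSO-dissolved test compounds for 18 h at 37 C; cells, 2,000 per well, had been preincubated 6 h before compound transfer.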

Test [14] deals with Estrogen receptor (Homo sapiens) (UniProt P03372). Nature of the test: qHTS assay to identify small molecule antagonists of the estrogen receptor alpha (ER-alpha) signaling pathway using the BG1 cell line in the presence of 0.1 nM 17-beta-estradiol (AID 1259244). Also: nearly all actives have a fitted effect of over 50% in size. Also: potency is read from the fitted curve at half-maximal effect. The method in brief: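 Luminescence after ONE-Glo (30 min, room temperature) measured ERE-luciferase activity in VM7Luc4E2 cells treated 22 h with compound and 0.1 nM final 17beta-estradiol as stimulator.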
Sequence of Estrogen receptor (Homo sapiens) (P03372 whole entry, looked up): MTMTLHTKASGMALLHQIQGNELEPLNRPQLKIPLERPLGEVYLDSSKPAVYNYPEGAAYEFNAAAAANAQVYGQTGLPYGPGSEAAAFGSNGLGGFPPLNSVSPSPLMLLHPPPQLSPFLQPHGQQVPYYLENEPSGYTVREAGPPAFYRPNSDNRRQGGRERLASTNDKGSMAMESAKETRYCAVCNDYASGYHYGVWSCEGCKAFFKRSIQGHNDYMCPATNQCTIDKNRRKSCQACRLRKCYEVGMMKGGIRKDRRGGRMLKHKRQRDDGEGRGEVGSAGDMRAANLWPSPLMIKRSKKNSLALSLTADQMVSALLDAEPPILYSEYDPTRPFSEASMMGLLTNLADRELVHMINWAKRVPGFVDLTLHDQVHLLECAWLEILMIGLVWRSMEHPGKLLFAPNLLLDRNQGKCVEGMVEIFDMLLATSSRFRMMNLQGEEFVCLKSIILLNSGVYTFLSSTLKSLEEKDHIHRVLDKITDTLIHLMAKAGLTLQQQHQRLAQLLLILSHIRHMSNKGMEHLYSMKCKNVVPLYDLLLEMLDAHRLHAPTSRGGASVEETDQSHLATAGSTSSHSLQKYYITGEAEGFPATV

In test [15] the target is Androgen receptor (Homo sapiens) (UniProt P10275). As to the kind of experiment: qHTS assay to identify small molecule agonists of the androgen receptor (AR) signaling pathway in the presence of an antagonist (AID 1259381; calls by dose curve; also: nearly all actives have a fitted effect of over 15% in size; also: potency is read from the fitted curve at half-maximal effect). The method in brief: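 Luciferase read-out (ONE-Glo, 30min room temperature) in MDA-kb2 MMTV-reporter cells; agonist mode run in presence of AR antagonist nilutamide, 3.0uM final. Compounds tested as 15-point series, 16hr exposure at 37C, 0% CO2.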
Sequence of Androgen receptor (Homo sapiens) (P10275 whole entry, looked up): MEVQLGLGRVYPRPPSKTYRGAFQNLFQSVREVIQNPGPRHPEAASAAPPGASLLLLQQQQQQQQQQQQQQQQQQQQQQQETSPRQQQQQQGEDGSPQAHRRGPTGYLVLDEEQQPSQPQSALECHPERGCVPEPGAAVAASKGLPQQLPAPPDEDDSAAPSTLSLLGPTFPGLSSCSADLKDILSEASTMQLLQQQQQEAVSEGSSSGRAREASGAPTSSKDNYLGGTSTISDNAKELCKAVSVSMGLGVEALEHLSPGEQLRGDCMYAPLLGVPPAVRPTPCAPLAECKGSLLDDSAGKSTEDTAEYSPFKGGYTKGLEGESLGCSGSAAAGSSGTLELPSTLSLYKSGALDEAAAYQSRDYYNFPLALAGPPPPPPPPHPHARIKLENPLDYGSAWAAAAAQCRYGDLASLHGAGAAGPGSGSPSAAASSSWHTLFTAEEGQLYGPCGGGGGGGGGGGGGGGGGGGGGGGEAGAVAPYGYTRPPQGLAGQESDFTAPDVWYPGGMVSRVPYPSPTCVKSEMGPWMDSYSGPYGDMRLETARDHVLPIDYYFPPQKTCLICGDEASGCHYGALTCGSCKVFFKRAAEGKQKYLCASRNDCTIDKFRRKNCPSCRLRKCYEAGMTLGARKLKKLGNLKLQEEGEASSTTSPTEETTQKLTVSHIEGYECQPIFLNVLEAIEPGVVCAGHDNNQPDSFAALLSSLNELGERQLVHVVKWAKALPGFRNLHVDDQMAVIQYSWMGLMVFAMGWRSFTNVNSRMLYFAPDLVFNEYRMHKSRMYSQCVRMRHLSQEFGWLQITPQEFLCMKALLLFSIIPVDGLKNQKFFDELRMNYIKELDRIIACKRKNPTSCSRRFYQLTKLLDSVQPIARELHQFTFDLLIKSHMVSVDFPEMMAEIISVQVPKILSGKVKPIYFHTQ

A short description of test [16]: qHTS assay to identify small molecule antagonists of the progesterone receptor (PR) signaling pathway - cell viability counter screen (AID 1346798). Also: nearly all actives have a fitted effect of over 50% in size. Also: potency is read from the fitted curve at half-maximal effect. An outline of the steps:
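Cytotoxicity read as CellTiter-Glo luminescence (30 min, room temperature) in the same wells as the beta-lactamase readout. HEK293T PR-UAS-bla cells in charcoal-stripped 2% FBS received compound and R5020, then 16 h at 37C, 5% CO2.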

The nature of test [17]: qHTS assay to test for compound auto fluorescence at 590 nm (red) in HepG2 cells (AID 720674). An outline of the steps: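 1 hr compound incubation on HepG2 cells, 37 C, 5% CO2; plate read ex 540 nm / em 590 nm; intensities reported as Rose Bengal sodium equivalents.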
The nature of test [18]: qHTS assay to identify small molecule antagonists of the estrogen related receptor signaling pathway with the pleiotropic PPARgamma coactivator (PGC) from Tox21 10K library - cell viability counter screen (AID 1224840; active = well fitted cell-killing curve with a large enough effect in the repeat runs, not every such curve was filed as active; also: potency is read from the fitted curve at half-maximal effect; nearly all actives have a fitted effect of over 40% in size). An outline of the steps: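 Fluorescence read-out of CellTiter-Fluor viability reagent, added after cells had been exposed to compound in DMSO for 17.5 h at 37 C; 30 min development at 37 C/5% CO2. Cells: PGC/ERR line, 2,000/well.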

Test [19] in a line: qHTS assay to identify small molecule antagonists of the estrogen related receptor (ERR) signaling pathway from Tox21 library (AID 1224848). The method in brief:
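ERR cell line, 2,000 cells/well. 6 h settle, then compound (DMSO) added; 18 h at 37 C; ONE-Glo luminescence after 30 min RT.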

For test [20], the target named is Thyrotropin receptor (Homo sapiens) (UniProt P16473). Nature of the test: qHTS assay to identify small molecule agonists of the thyroid stimulating hormone receptor (TSHR) signaling pathway (AID 1224843; calls by dose curve; also: nearly all actives have a fitted effect of over 45% in size). An outline of the steps: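 A cell-based cAMP HTRF format was run in TSHR-transfected HEK293 cells, 800 per well. Treatment: 30 min, room temperature. Detection: 1 h with labelled cAMP and anti-cAMP cryptate. Concentration-response over 15 points, three replicates.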
Sequence of Thyrotropin receptor (Homo sapiens) (P16473 whole entry, looked up): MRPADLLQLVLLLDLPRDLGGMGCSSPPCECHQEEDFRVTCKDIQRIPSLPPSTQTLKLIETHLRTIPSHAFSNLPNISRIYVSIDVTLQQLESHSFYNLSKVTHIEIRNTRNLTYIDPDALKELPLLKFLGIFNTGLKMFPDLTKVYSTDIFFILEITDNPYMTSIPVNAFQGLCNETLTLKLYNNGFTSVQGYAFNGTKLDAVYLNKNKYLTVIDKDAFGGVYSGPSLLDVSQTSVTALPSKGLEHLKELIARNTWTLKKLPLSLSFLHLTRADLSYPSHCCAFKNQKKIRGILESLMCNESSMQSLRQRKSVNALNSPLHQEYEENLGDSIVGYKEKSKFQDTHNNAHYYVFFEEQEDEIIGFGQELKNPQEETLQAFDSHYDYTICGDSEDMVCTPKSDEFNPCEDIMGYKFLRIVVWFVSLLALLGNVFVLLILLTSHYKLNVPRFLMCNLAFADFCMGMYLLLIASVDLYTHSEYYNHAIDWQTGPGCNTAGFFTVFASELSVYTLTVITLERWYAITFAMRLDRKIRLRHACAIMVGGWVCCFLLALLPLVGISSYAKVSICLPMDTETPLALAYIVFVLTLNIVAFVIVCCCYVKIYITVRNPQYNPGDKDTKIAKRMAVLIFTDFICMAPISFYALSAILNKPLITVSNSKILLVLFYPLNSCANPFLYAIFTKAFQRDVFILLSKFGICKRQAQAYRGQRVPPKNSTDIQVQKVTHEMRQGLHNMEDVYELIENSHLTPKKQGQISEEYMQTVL

Sequence of Estrogen receptor beta (Homo sapiens) (Q92731 whole entry, looked up): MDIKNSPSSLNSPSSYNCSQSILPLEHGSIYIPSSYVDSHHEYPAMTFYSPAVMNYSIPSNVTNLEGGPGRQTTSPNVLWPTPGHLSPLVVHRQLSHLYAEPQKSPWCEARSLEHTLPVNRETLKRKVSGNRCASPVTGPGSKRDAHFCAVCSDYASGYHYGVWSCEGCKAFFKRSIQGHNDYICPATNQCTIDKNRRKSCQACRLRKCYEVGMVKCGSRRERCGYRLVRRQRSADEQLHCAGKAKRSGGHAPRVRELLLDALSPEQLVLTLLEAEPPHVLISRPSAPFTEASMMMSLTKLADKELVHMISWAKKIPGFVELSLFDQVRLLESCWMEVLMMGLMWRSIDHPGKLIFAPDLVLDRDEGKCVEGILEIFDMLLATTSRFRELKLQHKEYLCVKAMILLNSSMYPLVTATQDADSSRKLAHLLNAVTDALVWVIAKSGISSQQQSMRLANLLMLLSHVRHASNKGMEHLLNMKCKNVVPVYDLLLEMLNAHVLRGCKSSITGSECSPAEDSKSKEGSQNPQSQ

Take `OCC(c1ccc(Cl)cc1)c1ccc(Cl)cc1`: the Potency result in [1], in test [2], in test [3], in test [7], in test [10] and in test [11] was “inactive” each time. The Potency in [4] is 1.93 µM (active); in test [5], 15.4 µM (active); in test [6] it was 61.1 µM (active); in test [8] it was 34.7 µM (active). For the same compound, the compound was called inactive in test [9] and in [12].
As for `O=C(c1ccccc1)C(Cl)Cl`, the Potency in test [13] was 68.6 µM (active). For the same compound, the Potency entry in test [14], in test [15], in test [16] and in [11] was “inactive” in each case. Also, the call in [9] and in [12] was inactive.
As for `Nc1ccc([N+](=O)[O-])cc1`, in [17], the result was inactive. The Potency entry in test [1], in test [2], in [3] and in test [13] was “inactive” each time. Moreover, the Potency in [4] was 13.3 µM (active); in test [5], 14.1 µM (active); in test [6], 61.1 µM (active); in test [18], 30.6 µM (active); in test [19] it was 7.7 µM (active); in test [8] it was 21.9 µM (active). Also, the Potency is 61.1 µM (active) in [15], 8.63 µM (active) in test [16] and 7.7 µM (active) in [11].
As to `CC1COC(Cn2cncn2)(c2ccc(Oc3ccc(Cl)cc3)cc2Cl)O1` (stereo not drawn), the compound was classed as inactive in test [17] and in [9]. Moreover, the Potency entry in [1], in test [2] and in test [20] was “inactive” each time. Besides, the Potency in test [4] was 0.686 µM (active); in [5] it was 2.43 µM (active); in test [6] it was 12.2 µM (active); in test [13] it was 8.63 µM (active); in test [19], 4.33 µM (active); in test [8] it was 21.9 µM (active). For the same compound, the Potency in test [14] is 10.9 µM (active).
On to `CN1CSC(=S)N(C)C1`, for which the outcome in test [17] and in test [12] was inactive. The Potency entry in test [1], in test [2], in test [3], in test [20], in [8] and in test [10] was “inactive” in each case. The Potency in test [4] is 5.42 µM (active) and 5.43 µM (active); in test [5], 6.08 µM (active) and 4.84 µM (active); in test [6], 3.05 µM (active) and 3.85 µM (active); in test [7], 12.3 µM (active); in [18] it was 5.42 µM (active) and 6.09 µM (active); in [19], 4.83 µM (active) and 13.6 µM (active). Also, the Potency was 13.6 µM (active) and 17.2 µM (active) in test [14]; 27.2 µM (active) and 21.6 µM (active) in test [16]; 24.3 µM (active) in [11].
`Cc1ccc(N(SC(F)(Cl)Cl)S(=O)(=O)N(C)C)cc1`: the compound was called inactive in [17] and in test [9]. In addition, the Potency result in test [1], in test [2], in [3], in test [15] and in test [11] was “inactive” in each case. Moreover, the Potency in test [4] is 0.122 µM (active); in test [5], 0.137 µM (active); in test [6], 2.17 µM (active); in test [7], 19.5 µM (active); in test [18], 24.3 µM (active); in test [13], 24.3 µM (active). For the same compound, the Potency in [19] was 24.3 µM (active); in test [8] it was 12.3 µM (active); in [10], 61.1 µM (active).
